The values below come from PubChem BioAssay (NCATS).

The subject of one assay is C33A. As to the kind of experiment: Primary qHTS to identify gynecologic anti-cancer compounds using libraries of approved drugs and bioactive compounds (AID 1345084). Also: nearly all actives have a fitted effect of over 55% in size. To be noted: Gynecologic cancer cell panel viability, ATPlite luminescence, 48 h; series mostly up to 57.5 µM. In a few lines: (§1)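 Measured: luminescence after ATPlite addition (15 min, RT). Exposure: 48 h, 37 C, 5% CO2.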
(In general: qHTS replaces the single test concentration by a dilution series.)

A further assay deals with CASKI. The description is as above. Conditions: Gynecologic cancer cell panel viability, ATPlite luminescence, 48 h; series mostly up to 57.5 µM. In a few lines:
as §1
For orientation: In ATP-based viability assays light output follows the ATP content of the culture.

The test system of a further assay is Es-2. Described as above. To be noted: Gynecologic cancer cell panel viability, ATPlite luminescence, 48 h; series mostly up to 57.5 µM. In a few lines:
as §1

For the next assay, the system named is HeLa. The assay is described as above. Conditions: Gynecologic cancer cell panel viability, ATPlite luminescence, 48 h; series mostly up to 57.5 µM. In a few lines:
as §1

A further assay relates to Hek293T. Described as above. Conditions: Gynecologic cancer cell panel viability, ATPlite luminescence, 48 h, control line for the selectivity index; series mostly up to 57.5 µM. In a few lines:
as §1

The test system of a further assay is JEG-3. The assay is described as above. To be noted: Gynecologic cancer cell panel viability, ATPlite luminescence, 48 h; series mostly up to 57.5 µM. An outline of the steps: as §1
The subject of another assay is PA-1. The description is as above. To be noted: Gynecologic cancer cell panel viability, ATPlite luminescence, 48 h; series mostly up to 57.5 µM. An outline of the steps: as §1
In another assay the test system is Tov-21-G. The description is as above. To be noted: Gynecologic cancer cell panel viability, ATPlite luminescence, 48 h; series mostly up to 57.5 µM. In a few lines: as §1
In the next assay the test system is Tov112D. The description is as above. Conditions: Gynecologic cancer cell panel viability, ATPlite luminescence, 48 h; series mostly up to 57.5 µM. In a few lines: as §1
Assay [1] is described as follows: Drug repurposing screens with cells derived from glioblastoma tumor samples (AID 1345199). As to all read-outs here: nearly all actives have a fitted effect of over 40% in size. To be noted: GBM patient neurospheres viability, ATP luminescence, 48 h; for activity, negative = cell killing: tumour line C. In a few lines:
(§2)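 Four patient lines of CD133+ GBM neurospheres were screened at several concentrations; hits were retested in those lines plus three slower-growing GBM lines, using 48-hour treatment and ATP-based viability.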

The test system of a further assay is astro. Described as above. To be noted: viability, ATP luminescence, 48 h; series mostly up to 45.9 µM. An outline of the steps: as §2
Another assay has as its system CAOV3. As to the kind of experiment: Primary qHTS to identify gynecologic anti-cancer compounds using libraries of approved drugs and bioactive compounds (AID 1345084). Also: nearly all actives have a fitted effect of over 55% in size. To be noted: Gynecologic cancer cell panel viability, ATPlite luminescence, 48 h; series mostly up to 57.5 µM. In a few lines: as §1
Another assay deals with OV90. Described as above. Conditions: Gynecologic cancer cell panel viability, ATPlite luminescence, 48 h; series mostly up to 57.5 µM. An outline of the steps:
as §1

The test system of a further assay is MKL-1. Briefly: qHTS assay to identify novel small-molecules to repurpose for Merkel cell carcinoma treatment (AID 1296009). Also: nearly all actives have a fitted effect of over 60% in size. To be noted: MCC and control cell lines, CellTiter-Glo viability, 72 h; series mostly up to 46 µM. An outline of the steps: (§3)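 Cells were treated for 72 hr at 37 degree celsius with compounds in 8- or 11-point dose response. Viability was read by CellTiter-Glo luminescence, normalized to no-cell (cytotoxicity) and DMSO controls.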

Another assay concerns NIH3T3. The description is as above. Conditions: MCC and control cell lines, CellTiter-Glo viability, 72 h; at 44.8 µM (top of the series) unless noted. In a few lines:
as §3

The subject of a further assay is UISO. The description is as above. To be noted: MCC and control cell lines, CellTiter-Glo viability, 72 h; series mostly up to 46 µM. In a few lines: as §3
Another assay has as its system WaGa. The description is as above. To be noted: MCC and control cell lines, CellTiter-Glo viability, 72 h; series mostly up to 46 µM. An outline of the steps: as §3
The next assay deals with SKOV3. As to the kind of experiment: Primary qHTS to identify gynecologic anti-cancer compounds using libraries of approved drugs and bioactive compounds (AID 1345084). Also: nearly all actives have a fitted effect of over 55% in size. Conditions: Gynecologic cancer cell panel viability, ATPlite luminescence, 48 h; series mostly up to 57.5 µM. An outline of the steps:
as §1

A further assay has as its system MKL-2. Briefly: qHTS assay to identify novel small-molecules to repurpose for Merkel cell carcinoma treatment (AID 1296009). Also: nearly all actives have a fitted effect of over 60% in size. To be noted: MCC and control cell lines, CellTiter-Glo viability, 72 h; series mostly up to 46 µM. An outline of the steps:
as §3

Molecules are shown by their SMILES. “And” between values parts separate entries of the source, which are not always exact repeats. Equal values may be shown once. Results filed as inconclusive are left out. Some compounds were tested as several samples or in several runs, with calls that do not always agree. The source made the active and inactive calls. Calls follow the shape of the dose curve; as a rule, active = well fitted curve in the direction sought with a large enough effect; inconclusive = small, poorly fitted or top-dose-only effect, or another doubt; inactive = no such curve, though single readings can be large; an effect the other way counts as inactive or inconclusive.
% is scaled to controls: 0 for no effect and ±100 for the full control effect; potency is read from the fitted curve at half-maximal effect.

For the molecule `CCCCN(CCCC)CCC(O)c1cc2c(Cl)cc(Cl)cc2c2cc(C(F)(F)F)ccc12` (stereo not given), the Potency entry in the assay with C33A, in the assay on CASKI, with Es-2, in the assay with HeLa, with Hek293T and with JEG-3 was “inactive” each time. The Potency entry in the assay on PA-1, with Tov-21-G, in the assay with Tov112D and with astro was “inactive” each time. The activity, negative = cell killing in assay [1] (at 20 µM (top of the series)) is -14% (inactive). Moreover, the Potency in assay [1] (tumour line A) was 11.2 µM (active); in assay [1] (tumour line B), 10 µM (active); in assay [1] (tumour line D) it was 11.2 µM (active).

Take `CCCCc1ccc2nc(NC(=O)OC)[nH]c2c1`: the Potency is 0.794 µM (active) in the assay on C33A; 0.562 µM (active) with Es-2; 0.398 µM (active) in the assay on HeLa; 1.58 µM (active) in the assay on OV90; 0.282 µM (active) in the assay on PA-1; 0.631 µM (active) in the assay on Tov-21-G. For the same molecule, the Potency with Tov112D was 251 nM (active). Also, in the assay with CAOV3, the Potency result was “inactive”.

With `CN1CCC(=C2c3ccccc3CCc3sccc32)CC1`, the Potency entry in the assay with MKL-1, in the assay on UISO, in the assay on WaGa, in the assay on CAOV3, in the assay with CASKI and with Es-2 was “inactive” each time. The Potency entry in the assay with HeLa, in the assay on Hek293T, in the assay with JEG-3, in the assay with PA-1, in the assay on Tov-21-G and in the assay with Tov112D was “inactive” throughout. The outcome in the assay on NIH3T3 was inactive. For the same molecule, the activity, negative = cell killing in assay [1] (at 46.1 µM (top of the series)) was 4.48% (inactive). Besides, the Potency was 3.98 µM (active) in assay [1] (tumour line A) and 12.6 µM (active) in assay [1] (tumour line D).

On to `OC(CN1CCN(c2cccc(Cl)c2)CC1)C(c1ccccc1)c1ccccc1` (stereo not given), for which the Potency entry in the assay on MKL-1, with UISO, in the assay with WaGa, in the assay on C33A, with CAOV3 and in the assay with CASKI was “inactive” throughout. Further, the Potency result in the assay with HeLa, in the assay with Hek293T, in the assay with JEG-3, in the assay with OV90, with PA-1 and in the assay on SKOV3 was “inactive” each time. Also, the Potency entry in the assay on Tov-21-G and with Tov112D was “inactive” throughout. Besides, the call in the assay with NIH3T3 was inactive.

For `Cc1nc(Nc2ncc(C(=O)Nc3c(C)cccc3Cl)s2)cc(N2CCN(CCO)CC2)n1`, the Potency entry in the assay with MKL-1, in the assay with MKL-2, in the assay on WaGa, with C33A, in the assay on HeLa and in the assay with Hek293T was “inactive” each time. Further, the Potency entry in the assay with JEG-3 and in the assay with Tov112D was “inactive” in each case. Besides, the values for the Potency in the assay on CAOV3, in the assay on PA-1 and in the assay on SKOV3 were 8.91 µM (active), 0.251 µM (active) and 14.1 µM (active), respectively.

As to `CC(C)Oc1ccc2c(=O)c(-c3ccccc3)coc2c1`, the Potency is 22.4 µM (active) in the assay with CAOV3; 5.01 µM (active) in the assay with Es-2; 28.2 µM (active) in the assay on HeLa; 22.4 µM (active) in the assay on OV90; 20 µM (active) in the assay on PA-1; 15.8 µM (active) with Tov-21-G. Also, in the assay with Tov112D, the Potency is 20000 nM (active).

Regarding `O=C(NOCC1CC1)c1ccc(F)c(F)c1Nc1ccc(I)cc1Cl`, the Potency in the assay with MKL-1 was 18.8 µM (active) and 20.9 µM (active); in the assay with UISO it was 15 µM (active); in the assay with WaGa, 15 µM (active); in the assay on OV90, 7.08 µM (active) and 3.55 µM (active); in the assay on Tov112D, 28.2 µM (active) and inactive; with astro it was 2.51 µM (active). Moreover, the Potency result with C33A, with CAOV3, in the assay with CASKI, in the assay on Es-2, with HeLa and in the assay with Hek293T was “inactive” in each case. For the same molecule, the Potency entry in the assay on JEG-3 and in the assay on SKOV3 was “inactive” each time.
